# Laboratory results as given in ChEMBL document CHEMBL3988442, “University of Dundee, Small-Polar-MMV Screening Library” (2021).
# The whole screen tested about 69,000 compounds, of which about 1,000 (1.4%) showed an effect of 50% or more. The entries come from a sample that favours strong results as a whole.
# Tested on: Leishmania donovani
# Assay: Leishmania intramacrophage assay
# Format: functional, organism-based
# Parameters: scale not given: in the data most compounds retested in dose-response had high values
smiles,measurement,setting,value
COc1ccc(C(C)N(C)Cc2c(C(C)C)[nH]c3ncccc23)cc1 (stereo not given),Percent Effect,"30.3 µM, […]",-22.28%
CCN1CCCC1CN(CCN(C)C)S(=O)(=O)c1ccccc1C#N (stereo not given),Percent Effect,"30.3 µM, […]",13.5%
O=C(OCC1CCCN(C(=O)c2ccccc2)C1)c1cscn1 (stereo not given),Percent Effect,"30.3 µM, […]",-48.09%
COCc1nc(C(=O)OCC2CCN(c3ccccc3)C2)cs1 (stereo not given),Percent Effect,"30.3 µM, […]",-78.1%
O=C(OCC1CCN(c2ccccc2)C1)c1cscn1 (stereo not given),Percent Effect,"30.3 µM, […]",51.5%
COc1cc(C(=O)N(Cc2ccc(F)cc2)C2CC2)cc2c1OCCO2,Percent Effect,"30 µM, 30.03 µM",14.84%
CCCNC(=O)N1CCc2ccc(S(=O)(=O)N3CCOCC3)cc2C1,Percent Effect,"30.3 µM, […]",11.75%
CC1=C(CCN2CCCC(O)C2)C(C)(C)CCC1 (stereo not given),Percent Effect,"30.3 µM, […]",25.33%
CC1=C(CCN2CC[C@@H](N3CCC(O)CC3)[C@H](O)C2)C(C)(C)CCC1,Percent Effect,"30.3 µM, […]",56.28%
CC1=C(CCN2C[C@H](O)[C@@H](N3CCOCC3)C2)C(C)(C)CCC1,Percent Effect,"30.3 µM, […]",-12.68%
Cc1ccc(N(Cc2ccco2)C(=O)CC2=NN(C)C(=O)C2)cc1,Percent Effect,"30.3 µM, […]",6.943%
CCCN1CCCC(O)(c2nc(C)c(COc3ccccc3)s2)CC1 (stereo not given),Percent Effect,"30.3 µM, […]",-5.482%
COc1ccc(OCCc2sc(C3(O)CCCNCC3)nc2C)cc1.Cl (stereo not given),Percent Effect,"30 µM, 30.03 µM",10.27%
Cc1nc(C2(O)CCCNCC2)sc1CCOc1ccccc1.Cl (stereo not given),Percent Effect,"30.3 µM, […]",4.476%
Cc1nc(C2(O)CCCNCC2)sc1CCOc1ccc(Cl)cc1.Cl (stereo not given),Percent Effect,"30 µM, 30.03 µM",92.94%
CC(=O)NCc1nc(CCOc2ccc(Cl)cc2)no1,Percent Effect,"30.3 µM, […]",7.139%
CCN1CCCC(O)(c2nc(C)c(CCOc3ccc(F)cc3)s2)CC1 (stereo not given),Percent Effect,"30.3 µM, […]",11.02%
COc1ccc(OCc2sc(C3(O)CCCNCC3)nc2C)cc1.Cl (stereo not given),Percent Effect,"30 µM, 30.03 µM",9.769%
CC(C)(C)c1ncc(C(=O)NCCNS(C)(=O)=O)s1,Percent Effect,30 µM,20.12%
CCOc1ccccc1C(CC(=O)Nc1ccc(C)cn1)NC(C)=O (stereo not given),Percent Effect,"30 µM, 30.03 µM",34.79%
COc1ccc2c(ccn2CCC(=O)Nc2n[nH]c(CC(C)C)n2)c1,Percent Effect,"30.3 µM, […]",-2.003%
COc1cccc(CCC(=O)N2CCCC(n3cc(C)cn3)C2)c1 (stereo not given),Percent Effect,"30 µM, 30.03 µM",9.343%
Cc1cc(C(=O)N2CCCC2c2noc(C)n2)[nH]n1 (stereo not given),Percent Effect,"30.3 µM, […]",-9.431%
Cc1nc(C)c(C(=O)N2CCC(O)(Cn3ccc4ccncc43)CC2)s1,Percent Effect,"30.3 µM, […]",-5.567%
O=C(Nc1cccc(CN2CCOC2=O)c1)N1CCCC1,Percent Effect,"30.3 µM, […]",-5.143%
Cc1noc(C)c1C(=O)N(C)Cc1nc(-c2ccccn2)no1,Percent Effect,"30 µM, 30.03 µM",21.79%
Cc1noc(C(C)C)c1C(=O)NCCN1CCCCCC1=O,Percent Effect,"30 µM, 30.03 µM",20.26%
O=C1CCC(C(=O)NCCOc2cccc(Cl)c2Cl)CN1 (stereo not given),Percent Effect,"30.3 µM, […]",18.68%
CN(C)[C@H]1CCCCN(C(=O)c2cccc(-c3cccc(F)c3)c2)C1,Percent Effect,"30.3 µM, […]",60.02%
CN(C)C1CCCN(C(=O)c2cccc(-c3ncc[nH]3)c2)CC1 (stereo not given),Percent Effect,"30.3 µM, […]",21.12%
CN(C)[C@H]1CCCCN(C(=O)c2cccc(N3CCS(=O)(=O)CC3)c2)C1,Percent Effect,"30.3 µM, […]",-11.54%
Cc1ncc(CNC(CCO)C2CCCCC2)s1 (stereo not given),Percent Effect,"30.3 µM, […]",-3.67%
Cc1nc(CN2C(=O)C[C@@H]3[C@@H]2CCN3S(C)(=O)=O)cs1,Percent Effect,"30.3 µM, […]",-12.74%
Cc1nnc([C@@H]2C[C@H]3CN(C(=O)C4CC4)C[C@H]3O2)[nH]1,Percent Effect,"30.3 µM, […]",15.1%
Cc1cccc(C(C(=O)NC(C)(C)CN2CCOCC2)N(C)C)c1 (stereo not given),Percent Effect,"30.3 µM, […]",-45.9%
Cc1cccc(C(C(=O)NC(C)(C)CN2CCCC2)N(C)C)c1 (stereo not given),Percent Effect,"30.3 µM, […]",64.22%
Cc1ccc(C(C(=O)NC(C)(C)CN2CCCC2)N(C)C)cc1 (stereo not given),Percent Effect,"30.3 µM, […]",-34.55%
CCN(Cc1ccc2c(c1)OCO2)C(=O)NC(C)Cn1cccn1 (stereo not given),Percent Effect,"30 µM, 30.03 µM",-8.819%
O=C1CCC(c2ccc(Cl)cc2)=NN1CN1CCSCC1,Percent Effect,"30.3 µM, […]",35.07%
O=C1CCC(c2ccc(Cl)cc2)=NN1CN1CCCCCC1,Percent Effect,"30.3 µM, […]",-2.466%
O=C1CCC(c2ccccc2)=NN1CN1CCCCCC1,Percent Effect,"30.3 µM, […]",54.14%
Cc1cc2ccccc2n1CCC(=O)NCCCc1nnc(N)s1,Percent Effect,"30.3 µM, […]",18.88%
Cc1cc(C(F)F)nn1C(C)C(=O)NCc1ncc[nH]1 (stereo not given),Percent Effect,"30.3 µM, […]",43.47%
CCn1nc(C)c(CN2CCC(c3ccc(C(=O)O)cc3)C2)c1C (stereo not given),Percent Effect,"30.3 µM, […]",54.96%
CCn1nc(C)c(CN2CCCC(c3ccc(C(=O)O)cc3)C2)c1C (stereo not given),Percent Effect,"30.3 µM, […]",17.25%
Cc1nn(C)c(C)c1CN1CCCC(c2ccc(C(=O)O)cc2)C1 (stereo not given),Percent Effect,"30.3 µM, […]",20.41%
CCS(=O)(=O)CCN(C)Cc1cc(C)ccc1OC,Percent Effect,"30.3 µM, […]",6.115%
CC(=O)NCC(=O)N1CCN(CCN(C)C)c2ncccc2C1.O=C(O)C(F)(F)F.O=C(O)C(F)(F)F,Percent Effect,"30.3 µM, […]",27.08%
COCC(=O)NC[C@@]1(COc2cccnc2)C[C@@H](O)[C@@H](O)C1.Cl,Percent Effect,"30.3 µM, […]",-3.857%
COC(=O)c1cccc(S(=O)(=O)NC(=O)COC2CCCC2)c1,Percent Effect,30 µM,-0.3864%
